Activation data for 69 compounds are collected here from PubChem BioAssay AID493131 (Broad Institute, 2011).

The campaign covered roughly 340,000 compounds. About 3,300 (0.97%) were called active. The entries come from a sample that favours actives as a whole. A number with no mark means an inactive call.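 How the source made its calls: active means mean activation above about 17%, with every replicate also reaching it (limit read from the data, passing the limit was not always enough); inconclusive means only one of the two conditions met; inactive means the rest.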

Chain of Protein FosB (Mus musculus) (P13346 whole entry, looked up): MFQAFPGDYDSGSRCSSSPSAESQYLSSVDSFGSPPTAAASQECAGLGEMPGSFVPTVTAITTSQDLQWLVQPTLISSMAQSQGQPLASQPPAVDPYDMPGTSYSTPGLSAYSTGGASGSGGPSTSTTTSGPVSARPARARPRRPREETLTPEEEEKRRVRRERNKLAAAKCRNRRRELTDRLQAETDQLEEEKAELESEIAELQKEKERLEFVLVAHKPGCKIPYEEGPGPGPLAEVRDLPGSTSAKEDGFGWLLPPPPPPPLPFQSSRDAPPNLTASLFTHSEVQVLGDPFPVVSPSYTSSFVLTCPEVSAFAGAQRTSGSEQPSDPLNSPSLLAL

This experiment addresses Protein FosB (Mus musculus) (UniProt P13346). In words: enhancers of mouse delta FosB DNA binding – biochemical, fluorescence polarization, TAMRA-CDK5 oligo, single point, primary screen (AID 493131).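 Further: fluorescence polarization rise as delta FosB binds a TAMRA Cdk5 AP-1 oligo.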 To be noted: purified delta FosB, at 25 µM, stronger effect = higher value, percent of positive-control signal above neutral wells.
As for `COc1ccc(S(=O)(=O)N(CC(=O)N/N=C/c2ccc(C(=O)O)cc2)Cc2ccccc2)cc1OC`, the activation is -11.9%.

For the compound `COc1ccc(C)cc1NC(=O)CSc1cccc[n+]1[O-]`, the activation is 6.31%.

Consider `CCCOCC(O)CC(CC)C(=O)NNC(=S)Nc1ccccc1` (centres undefined), for which the activation is -0.789%.

As to `Cc1ccccc1-c1nc(CS(=O)(=O)CC(=O)N2CCc3ccccc3C2)c(C)o1`, the activation was -5.6%.

Take `O=C(Nc1ccc(N2CCN(C(=O)c3cccs3)CC2)cc1)c1cccnc1Cl`: the activation was -0.363%.

With `Cc1ccc2nc(-c3ccccn3)cc(C(=O)Nc3ccc4c(c3)OCO4)c2c1`, the activation is 36.9% (active).

Consider `O=C(Nc1ccc(S(=O)(=O)N2CCOCC2)cc1)C1CCN(S(=O)(=O)c2ccc(Cl)cc2)CC1`, for which the activation was -7.05%.

For `CCN(CC(=O)NCc1cccs1)c1nnnn1-c1ccccc1`, the activation is 1.6%.

For the compound `COc1cccc(NC(=O)CN(C)C(=O)Cc2ccc(Cl)cc2Cl)c1`, the activation is -4.55%.

For `Cc1ccc(-c2nc(CS(=O)CC(=O)N3CCN(c4ncccn4)CC3)c(C)o2)cc1` (centres undefined), the activation was -11.3%.

Regarding `COc1ccc(/C=C/C(=O)Nc2ccc(C34CC5CC(CC(O)(C5)C3)C4)cc2)cc1OC`, the activation was 51.4% (active).

In the case of `CCc1ccc(NC(=O)c2ccc(Cn3cc([N+](=O)[O-])cn3)cc2)cc1`, the activation is 4.46%.

Consider `Nc1nc(NCCCN2CCOCC2)nc(Nc2ccccc2)c1[N+](=O)[O-]`, for which the activation was 4.67%.

As to `COc1ccccc1NC(=O)Nc1nnc(Cc2ccc(F)cc2)s1`, the activation is -2.06%.

`COc1cccc(NC(=O)COC(=O)CCOc2ccccc2OC)c1`: the activation is 2.67%.

On to `Cc1cc(NC(=O)CSc2nnc(-c3ccco3)n2N)no1`, for which the activation was 2.33%.

Turning to `Cc1nc2cc(NC(=O)CSc3nc4c(C)cccc4cc3C#N)ccc2s1`, the activation was 61.2% (active).

In the case of `COc1ccc(OC)c(C(=O)c2ccc(Cl)cc2)c1`, the activation is 6.81%.

Turning to `O=C(Cc1ccccc1)Nc1cccc(C(=O)N/N=C/c2ccco2)c1`, the activation is -7.68%.

As to `CC(=O)N1CC(=O)N(CC(=O)Nc2ccc(Br)cc2)C1=S`, the activation is -0.232%.

As to `COC(=O)c1cc(OC)c(OC)cc1NC(=O)CSc1ccc(C)cc1`, the activation is -0.589%.

For `CC(=O)c1ccc(S(=O)(=O)N2CCC(Oc3ccc(-n4cnnn4)cc3)CC2)cc1`, the activation was 12.7%.

In the case of `O=C(CN(Cc1ccccc1)C(=O)CCC(=O)Nc1ccccn1)NCCc1ccccc1`, the activation was -12.5%.

With `Cn1cccc1/C=C1\SC(=O)N(CC(=O)Nc2ccc(F)cc2)C1=O`, the activation is 30.6% (active).

`COc1ccc(NC(=O)C2CCN(S(=O)(=O)c3ccc4[nH]c(=O)oc4c3)CC2)c(OC)c1`: the activation was 1.87%.

In the case of `O=C(NCc1cccnc1)C(=O)Nc1nc(-c2ccccc2)cs1`, the activation was -5.18%.

Take `CC(=O)c1cccc(-c2ccc(CN3C(CC(C)C)C(=O)N(Cc4cn(CC5CCCCC5)nn4)CCS3(=O)=O)cc2)c1` (centres undefined): the activation is -19.5%.

Turning to `O=C(NN=Cc1ccccc1)c1ccccc1`, the activation was -3.35%.

With `O=C(Nc1ccc2ccccc2c1)/C(=C\c1ccc2c(c1)OCO2)NC(=O)c1ccco1`, the activation is 5.94%.

With `Cc1n[nH]c(=O)c2c1nnn2Cc1ccc(F)cc1`, the activation was 0.186%.

Turning to `COc1cc(OC)cc(C(=O)NC(C(=O)N2CCC2)C(C)C)c1` (centres undefined), the activation is 0.275%.

In the case of `O=C(COc1ccccc1Cl)Nc1ccc(C(=O)c2ccc(C(=O)O)cc2)cc1`, the activation was -0.74%.

Turning to `CCC(CO)Oc1cc(NC(=O)c2cccc3ccccc23)c2ncn(C(C)C)c2c1` (centres undefined), the activation was -12.6%.

Turning to `CCCOc1ccc(Cn2c(O)cc(=O)[nH]c2=O)cc1`, the activation was 3.75%.

As to `CCN1CCN(c2nc(Nc3cccc(F)c3)nc(N)c2[N+](=O)[O-])CC1`, the activation was 10.8%.

Consider `CC(NC(=O)c1cccc(S(=O)(=O)N2CCc3ccccc3C2)c1)c1ccco1` (centres undefined), for which the activation was 7.07%.

As for `COc1ccc(-n2cnc3cc(NCc4ccco4)ccc32)cc1`, the activation was -0.508%.

Turning to `Cc1cc(SCC(=O)NCCN2C(=O)CSC2=O)nc2ccccc12`, the activation is 5.19%.

For the compound `CC(=O)N1CCN(CC(c2ccccc2)c2ccccc2)CC1`, the activation is 1.45%.

As to `COc1ccccc1-n1c(=S)[nH]c2c(sc(=S)n2-c2ccc(C)cc2C)c1=O`, the activation is -9.95%.

On to `O=C(/C=C/c1ccc(F)cc1)NCCNC(=O)/C=C/c1ccc(F)cc1`, for which the activation is 53.1% (active).

Turning to `CN(C)CCCN(C(=O)c1ccc(S(=O)(=O)N2CCCCCC2)cc1)c1nc2ccc(Br)cc2s1`, the activation was 41% (active).

For `COc1cccc(NC(=O)Cn2c3ccc(F)cc3c3nc4n(c(=O)c32)CCS4)c1`, the activation was 20.4% (active).

Take `O=C(Nc1nnc(Cc2ccccc2)s1)c1cnccn1`: the activation is -3.57%.

As for `CCOc1cc(CO)ccc1OCC(=O)N1CCCCC1`, the activation is -0.227%.

In the case of `CCOC(=O)C1=C(O)/C(=C/c2ccc(OCC(=O)Nc3ccc(C)cc3)cc2)N=C1C`, the activation is 30.5% (active).

Regarding `C/C(CC(=O)NCc1ccc(Cl)cc1)=N\NC(=O)COc1ccc(C)cc1Br`, the activation was -6.55%.

Consider `COc1ccc2oc(C(=O)OCC(=O)N(CC(C)C)c3c(N)n(Cc4ccccc4)c(=O)[nH]c3=O)c(C)c2c1`, for which the activation was 3.39%.

As for `Cc1sc2nc(CSCC(=O)Nc3c(Cl)cccc3Cl)[nH]c(=O)c2c1C`, the activation was 32.5% (active).

Turning to `Nc1nc(SCC(=O)Nc2cc(C(F)(F)F)ccc2Cl)[nH]c(=O)c1NC(=O)c1ccco1`, the activation was 48.3% (active).

As to `CCCCOc1ccc(NC(=O)CSCC(=O)OCC)cc1`, the activation was -6.39%.

With `C[N+](C)(CCCCCC[N+](C)(C)CCCN1C(=O)c2cccc3cccc(c23)C1=O)CCCN1C(=O)c2cccc3cccc(c23)C1=O`, the activation is 85% (active).

Turning to `CCc1ccc2nc(N(CCCN(C)C)C(=O)c3ccc4c(c3)OCCO4)sc2c1`, the activation was -10.5%.

As to `CN(CC(=O)Nc1ccc(Cl)cc1)C(=O)CNC(=O)c1ccc2ccccc2c1`, the activation is 38.6% (active).

Regarding `O=C(NCc1cccs1)c1cc(-c2ccccn2)nc2ccc(Br)cc12`, the activation is 2.96%.

Take `Cc1nn(CC(=O)Nc2ccc(F)cc2)c(=O)c2ccccc12`: the activation is 0.886%.

Turning to `CCCOc1ccc(C(=O)CCC(=O)OC(C)C(=O)Nc2ccc(NC(C)=O)cc2)cc1` (centres undefined), the activation was 11.5%.

As to `Cn1nnc(NC(=S)NC(=O)c2ccccc2)n1`, the activation is -9.58%.

As to `COc1ccc2sc(-c3ccc(N(C)C)cc3)c(C#CCO)c2c1`, the activation was -9.84%.

Regarding `COc1cc(C(=O)NC2CCN(Cc3ccccc3)CC2)cc(Cl)c1OC(C)C`, the activation is -2.75%.

On to `COc1ccccc1OCC(=O)Nc1ccccc1C(=O)NC1CC1`, for which the activation was -0.401%.

As to `O=C1CC(Sc2ncn[nH]2)C(=O)N1c1ccccc1` (centres undefined), the activation is 1.52%.

In the case of `O=C(NN=Cc1ccccc1O)NN=Cc1ccccc1O`, the activation was 8.66%.

`COc1ccc(OC)c(CNC(=O)Cn2nc(C)c3c(C)n(-c4ccc(C)cc4)nc3c2=O)c1`: the activation was 113% (active).

As to `Cc1nnc(NC(=O)Nc2ccc(Cl)c(Cl)c2)s1`, the activation was 28.8% (active).

As for `CN(C)NC(=O)C(NC(=O)c1ccc(N)cc1)C12CC3CC(CC(C3)C1)C2` (centres undefined), the activation is -3.81%.

For `C#CCOCCOCCOCCNc1nc(N2CCN(C(=O)[C@H](Cc3ccc(O)cc3)n3cc(C(N)CC(C)C)nn3)CC2)nc(N2CCN(C(=O)[C@H](CCC(=O)O)n3cc(C(N)[C@H](C)CC)nn3)CC2)n1` (some centres undefined), the activation was 2.04%.

On to `CC(C)Sc1nc(N)nc2c1ncn2C1OC(CO)C(O)C1O` (centres undefined), for which the activation is -4.1%.

Turning to `COc1ccc(NC(=O)CN(C)C(=O)c2ccc(NC3CC3)c([N+](=O)[O-])c2)cc1`, the activation was 4.11%.
